Pf growth 96h – P. falciparum growth inhibition at 96 hour, primary screen for plastid delayed-death inhibitors | P. falciparum luciferase reporter growth, 96 h | Potency, µM (series often up to 28.7 µM), inactives show top-dose activity change, negative = inhibition, usual class: inhibitors | 320,000 compounds, 6.9% hits
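Readout is luminescence from an integrated firefly luciferase in P. falciparum. Red cells, 2% hematocrit and 0.05% parasitemia final, were cultured with compound through two parasite generations (96 hours) at 37 C, 5% CO2.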
AMA1-RON2 inh – AMA1-RON2 (P. falciparum) interaction inhibition; AlphaScreen AMA1-biotinylated RON2 peptide binding; Potency, µM (titrated, usually from 58.2 µM), for inactives: at the top dose activity change, negative = inhibition, hits mostly inhibitors; 360,000 compounds, 0.2% hits;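 note: 0% = vehicle wells and -100% = peptide control; nearly all actives have a fitted effect of over 45% in size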
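AMA1 (3D7) with his tag at 25 nM final met compounds first, then biotinylated RON2 peptide at 25 nM; detection used donor plus acceptor beads, 10 µg/mL apiece, read by AlphaScreen after 30 min at room temperature.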
AmpC inh detg – blocks E. coli AmpC beta-lactamase in detergent assay; 370,000 compounds, 0.041% hits; AmpC hydrolysis of nitrocefin, absorbance 480 nm, 0.01% Triton; Potency, µM (series often up to 114 µM), inactives show top-dose activity change, negative = inhibition, actives largely listed as inhibitors; P00811; AID 485294;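 note: 0% = no-compound wells and -100% = no-enzyme wells; nearly all actives have a fitted effect of over 25% in size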
Target sequence (P00811 whole entry, looked up): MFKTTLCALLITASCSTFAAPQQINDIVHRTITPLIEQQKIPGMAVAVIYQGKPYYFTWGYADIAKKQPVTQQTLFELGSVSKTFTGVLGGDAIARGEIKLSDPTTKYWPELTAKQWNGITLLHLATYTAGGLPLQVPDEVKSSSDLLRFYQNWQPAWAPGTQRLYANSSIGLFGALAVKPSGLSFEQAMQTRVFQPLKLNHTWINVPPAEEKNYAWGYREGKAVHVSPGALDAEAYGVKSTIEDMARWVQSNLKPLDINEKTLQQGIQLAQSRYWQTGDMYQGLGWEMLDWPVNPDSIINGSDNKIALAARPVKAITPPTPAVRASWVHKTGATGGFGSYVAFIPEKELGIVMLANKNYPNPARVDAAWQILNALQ
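20 mM phosphate pH 7.0 + 0.01% (detergent screen) or 0.0001% Triton X-100; 5.3 nM AmpC reagent; cpd preinc 15 min RT; nitrocefin (800 uM stock) to start; A480 q20 s × 4 min; Activity was normalised to no-enzyme and no-compound control wells.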
HCV inhibitor – HCV inhibition. Huh7.5.1 HCVcc-Cre infection, luciferase reporter, 44 h. 340,000 compounds, 3.4% hits. AID 651820. Potency, µM (series often up to 41.8 µM), for the others: at the top dose activity change, negative = inhibition, most hits filed as inhibitors
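Whole-lifecycle infectious HCVcc-Cre system; cells 1,000/well, compound then virus (~0.5 moi) added 4 h after plating, 44 h culture. Luciferase read 15 sec following 15 min substrate incubation, room temp.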
AmpC no deterg – blocks E. coli AmpC beta-lactamase in detergent-free assay. Potency, µM (highest dose often 57.1 µM), for the others: at the top dose activity change, negative = inhibition, hits mostly inhibitors. 330,000 compounds, 0.52% hits. AmpC nitrocefin hydrolysis, absorbance 480 nm, 0.0001% Triton. AID 485341. P00811;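 note: plate controls were no compound for no effect and no enzyme for full effect; nearly all actives have a fitted effect of over 20% in size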
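20 mM phosphate pH 7.0 + 0.01% (detergent screen) or 0.0001% Triton X-100; 5.3 nM AmpC reagent; cpd preinc 15 min RT; nitrocefin (800 uM stock) to start; A480 q20 s × 4 min; Activity was normalised to no-enzyme and no-compound control wells.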
Pf growth 48h – inhibits P. falciparum growth in the first generation, 48 h | P. falciparum luciferase growth in erythrocytes, 48 h | Potency, µM (titrated, usually from 28.7 µM), without a hit: top-dose activity change, negative = inhibition, most hits filed as inhibitors | 310,000 compounds, 5.9% hits | AID 504832
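First compound was added to culture medium, then infected red cells at 0.1% parasitemia and 2% hematocrit (final). After incubation at 37 C under 5% CO2, luciferase detection reagent was dispensed and light output recorded.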
Active calls of the source: *; ? = inconclusive; · = no result given; [ ] = dose if it differs, or a comment. This is a sample that favours compounds with a hit; in the whole collection about 11% have one here. Calls come from the whole dose curve; as a rule, active = well fitted curve in the direction sought with a large enough effect; inconclusive = small, poorly fitted or top-dose-only effect, or another doubt; inactive = no such curve, though single readings can be large; an effect the other way counts as inactive or inconclusive. Unless noted, % is set by controls: 0 for no effect and ±100 for the full control effect; potency is the fitted concentration of half-maximal effect.

SMILES	Pf growth 96h	AMA1-RON2 inh	AmpC inh detg	HCV inhibitor	AmpC no deterg	Pf growth 48h
CCCCCC[N+](C)(C)CC/C=C1/c2ccccc2Sc2ccc(Cl)cc21	2.1µM*	-3%	-2%	-9%	134%	?
CC(C)c1cnc2c(c1SCC(=O)Nc1ccccc1C(F)(F)F)c(=O)n(C)c(=O)n2C	·	·	0%	·	·	·
CCO[C@H]1OC(C(=O)NCc2nc3ccccc3[nH]2)=C[C@@H](c2ccc(C(F)(F)F)cc2)[C@@H]1CCCO	1.5µM*	2%	1%	-23%	173%	?
CN(C)C(=O)c1nc2ccccc2s1	19%	-11%	-1%	8%	-17%	33%
CCCn1c(=O)c(C(=O)NCc2ccccc2Cl)c(O)c2ccccc21	30%	18%	-12%	13µM*	-29%	-24%
O=S(=O)(c1ccc(O)cc1)c1ccc(O)cc1	?	7%	3%	0%	-21%	20%
Cc1cc2nc(-c3ccco3)cc(C(F)(F)F)n2n1	5%	-1%	15%	5%	10µM*	19%
O=C(CS(=O)(=O)c1cccc2nsnc12)Nc1ccc(F)cc1F	·	·	8%	·	·	·
COc1ccccc1CN1CCNC(=O)C1CC(=O)NCC1CCOCC1 (configuration not stated)	9.3µM*	11%	-3%	-12%	8%	-1%
CCOC(=O)CN1C(=O)COc2ccc(C(C)(C)C)cc21	0.47µM*	-1%	?	14%	1%	48%
C(=N\Nc1nc2ccccc2[nH]1)/c1ccccc1	-22%	61%	1%	-20%	-32%	?
CCOc1cccc2sc(NC(=O)CCS(=O)(=O)c3ccccc3)nc12	?	-26%	-7%	22µM*	11%	?
COc1cc(/C=N/NC(=O)c2ccc(-n3cccc3)cc2)ccc1O	-10%	-6%	-14%	?	14µM*	-6%
COc1ccc(NC(=O)Cn2c(=O)n(-c3ccc(OC)cc3OC)c(=O)c3c(C)c(C)sc32)cc1	12µM*	-15%	1%	2%	97%	?
CC(C)(C)Nc1nc(NC(C)(C)C)nc(-n2ccnc2)n1	?	6%	0%	?	2%	1.3µM*
CCC(=O)N1CCN(c2ccc(NC(=O)c3cc4ccccc4o3)cc2Cl)CC1	-2%	-3%	3%	11µM*	83%	?
Cc1cc(O)c2c(C)c(CC(=O)N3CCCCC3)c(=O)oc2c1	·	·	13%	·	·	·
O=c1c2ccccc2nc(-c2ccc(Cl)cc2Cl)n1CCCn1ccnc1	?	14%	2%	-8%	42%	?
COc1ccc(C(=O)N/N=C/c2ccc(OC)c(CN3CCc4cc(OC)c(OC)cc4C3C)c2)cc1 (configuration not stated)	-34%	-25%	0%	?	99%	9.3µM*
CCc1cccc(NS(=O)(=O)c2cc(-c3cnc(C)o3)ccc2OC)c1	·	·	-12%	·	·	·
COc1ccc(Cn2ccc3nc(C)c(C(=O)Nc4ccc(OC(F)(F)F)cc4)cc3c2=O)cc1	·	·	-7%	·	·	·
CCCCCCCCCCCCCC[N+](C)(C)C	0.95µM*	·	·	·	·	0.95µM*
CSc1ncc(C(=O)NCc2cccc(Br)c2)c(-c2ccccc2)n1	·	·	0%	·	·	·
CCc1nn(CC(=O)NCCc2ccc(Cl)cc2)c(=O)c2cc3ccccc3n12	·	·	-6%	·	·	·
CCCOC(=O)C1=C(C)NC2=C(C(=O)CC(C)(C)C2)C1c1ccc(N(C)C)cc1 (configuration not stated)	-2%	-18%	0%	-22%	45%	?
SMILES	Pf growth 96h	AMA1-RON2 inh	AmpC inh detg	HCV inhibitor	AmpC no deterg	Pf growth 48h
CCSc1ccc(-c2nn(-c3ccccc3)cc2/C=C(/C#N)C(=O)NCCCOC)cc1	?	27%	-7%	9%	-19%	1.9µM*
COC(=O)[C@@]1(Cc2ccc(F)cc2)[C@H]2c3cc(C(=O)N4CCCC4)n(Cc4ccc(C(F)(F)F)nc4)c3C[C@H]2CN1C(=O)c1ccccc1	2.1µM*	0%	?	?	249%	?
CCOc1ccc(NC(=S)NNC(=S)Nc2cccc(C(F)(F)F)c2)cc1	13µM*	0%	?	-17%	-43%	?
Cc1ccc(-n2nnc3c(=O)n(CC(=O)N4CCC(C)CC4)cnc32)cc1	4.1µM*	-12%	?	-22%	-15%	23%
COCCNC(=O)CCn1c(=O)[nH]c2cc(OC)c(OC)cc2c1=O	·	·	5%	·	·	·
Cc1ccc(Oc2cc(NN3CCCCC3)c([N+](=O)[O-])cc2[N+](=O)[O-])c(Cl)c1	13µM*	-9%	-7%	5%	-31%	?
COc1ccc(CCN2C(=O)CN(C3CCCCCC3)C(=O)C2c2ccc(Cl)cc2)cc1OC (configuration not stated)	·	·	-4%	·	·	·
CCC(C)(C)n1nnnc1C(c1ccc(C)cc1)N1CCN(C(=O)c2ccco2)CC1 (configuration not stated)	-13%	-18%	-2%	2%	86%	?
Cc1cccc(Cn2cccc2CNS(=O)(=O)c2ccccc2F)c1	·	·	12%	·	·	·
CCOC(=O)c1cnc2c(ccc3ccccc32)c1NCCN(C)C	12%	15%	-5%	-26%	33%	0%
CCCCCn1c(=O)c(C(=O)Nc2ccccc2N)c(O)c2ccccc21	334%	106%	-13%	?	-20%	4.1µM*
COc1ccc(Cn2c(CCC(=O)Nc3ccccc3)nc3cccnc32)cc1	?	-5%	2%	?	0%	-14%
CCN(CC)c1ccc(NC(=O)Nc2ccccc2)cc1	-57%	?	6%	-19%	-28%	?
CC1(C)Cc2c(c(N3CCOCC3)nc3sc4c(NCCN5CCOCC5)nnnc4c23)CS1	?	-2%	4%	11µM*	78%	?
